The list is not random: actives were taken first. Their share in the collection is about 3.3%.
HNF4A DNA FP: change in binding of human HNF4 alpha to DNA | P41235 | HNF4a-FITC DNA binding, fluorescence polarization, 1 h | activity change, % at 10 µM | 360,000 tested, 0.3% active; in the data active = activity change above about 30%, passing the limit was not always enough
PHOSPHO1 inh: inhibitors of human PHOSPHO1 phosphatase | Q8TCT1 | recombinant PHOSPHO1, absorbance phosphatase assay | 290,000 tested, 1.1% active | inhibition, % at 13.3 µM; in the data active = inhibition above about 60%
Target sequence (Q8TCT1 whole entry, looked up): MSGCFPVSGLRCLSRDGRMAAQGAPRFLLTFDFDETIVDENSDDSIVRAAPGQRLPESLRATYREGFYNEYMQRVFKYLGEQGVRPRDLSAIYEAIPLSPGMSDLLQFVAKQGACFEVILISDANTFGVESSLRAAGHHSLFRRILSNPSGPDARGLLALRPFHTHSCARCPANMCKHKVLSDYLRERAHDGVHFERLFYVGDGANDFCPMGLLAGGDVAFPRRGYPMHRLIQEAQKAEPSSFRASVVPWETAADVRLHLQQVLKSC
TPT1 inhibitor: inhibitors of Candida albicans tRNA 2'-phosphotransferase TPT1 | recombinant caTPT1, FP RNA substrate dephosphorylation | inhibition, % at 5 µM | 300,000 tested, 0.81% active | AID 1962;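 active = inhibition above the mean of all tested compounds plus 3 SD, set per screening campaign, cut at about 24% in these data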
CendR NRP1 mod: modulators of CendR peptide binding to human neuropilin-1 | O14786 | FAM-RPARPAR peptide binding to NRP-1, fluorescence polarization | inhibition, % at 25 µM | 360,000 tested, 0.85% active | AID 602438;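 active = inhibition or corrected inhibition above about 18%, plus a signal ratio from 0.5 to 1.5, limit read from the data, passing the limit was not always enough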
Fh CTSL1 inh: cathepsin L1 inhibition, PFM18AAP counter-screen; recombinant F. hepatica cathepsin L1, Z-Leu-Arg-MCA fluorescence; inhibition, % at 5.96 µM; 300,000 tested, 0.49% active; AID 1906;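 active = inhibition above the mean of all tested compounds plus 3 SD, set per screening campaign, cut at about 17% in these data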
Rpn11 inh: Rpn11 (human) deubiquitinase inhibition; human 26S proteasome, Ub4-pepOG fluorescence polarization; 20S core pre-blocked with epoxomicin; inhibition, % at 20 µM; 360,000 tested, 0.59% active; AID 588493;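 active = inhibition at 20 µM, scaled to each plate's controls, above about 33%, limit read from the data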
Target sequence (O00487 whole entry, looked up): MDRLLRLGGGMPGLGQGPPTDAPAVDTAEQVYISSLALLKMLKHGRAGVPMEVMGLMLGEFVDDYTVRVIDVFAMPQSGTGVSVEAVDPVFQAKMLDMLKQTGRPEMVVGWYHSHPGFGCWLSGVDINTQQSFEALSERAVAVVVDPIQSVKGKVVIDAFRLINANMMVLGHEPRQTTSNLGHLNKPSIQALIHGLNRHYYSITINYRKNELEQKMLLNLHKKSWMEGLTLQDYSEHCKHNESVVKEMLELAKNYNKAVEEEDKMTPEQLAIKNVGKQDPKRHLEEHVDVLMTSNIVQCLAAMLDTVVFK
Large screens that a line does not name were inactive; ! = not confirmed by another sample.

C=C1Cn2c(nnc2-c2ccc(Cl)cc2)S1	PHOSPHO1 inh 70
Cc1cccc(C)c1NC(=O)CN1C(=O)CCSc2ccc(S(=O)(=O)N3CCCC3)cc21	none
CC(C)COC(=O)C(N)C(C(=O)OCC(C)C)c1ccccc1 (centres undefined)	CendR NRP1 mod 30
S=c1[nH]nc(-c2cc(-c3ccsc3)n[nH]2)n1-c1cccc2ccccc12	none
COc1ccc(OC)c(N=c2ssnc2Cl)c1	none
C[C@H](CO)N1C[C@H](C)[C@@H](CN(C)S(=O)(=O)c2ccccc2)Oc2ccc(NC(=O)Cc3ccccc3)cc2C1=O	CendR NRP1 mod 24 (no result: PHOSPHO1 inh, TPT1 inhibitor, Fh CTSL1 inh)
CC(C)c1ccc(CN2CCN(C(=O)CCl)CC2)cc1	PHOSPHO1 inh 62 (no result: TPT1 inhibitor, Fh CTSL1 inh)
CCCc1cc(NC(=O)CCl)n(-c2ccccc2)n1	Fh CTSL1 inh 79
Cc1nc2sc(C(c3ccco3)N3CCN(c4ccccc4F)CC3)c(O)n2n1 (centres undefined)	PHOSPHO1 inh 94
Cc1ccc(-n2c(Cc3cccn3C)nnc2SCC(=O)N2CCN(c3ccccc3)CC2)cc1	PHOSPHO1 inh 77
Cc1ccc2c(c1)c(=O)c1c3n2CCN(C(=O)CCl)C3CC1 (centres undefined)	PHOSPHO1 inh 79.6, CendR NRP1 mod 26.4, Fh CTSL1 inh 77.5
CC1(C)Cc2c(sc3ncn4c(=S)[nH]nc4c23)CO1	PHOSPHO1 inh 68
COc1cc2c(cc1OC)C(C1C(=O)CCCC1=O)N(C(=O)CCl)CC2 (centres undefined)	none
O=C(NCc1cccc(Cl)c1)C1CCN(S(=O)(=O)c2ccc(F)cc2)CC1	none
O=C(O)C1CC=CCC1C(=O)N1CCCC1 (centres undefined)	Fh CTSL1 inh 18.0
CC(C)(C)OC(=O)N[C@@H](COCc1ccccc1)C(=O)N[C@@H](CO)[C@H](O)[C@@H]1C[C@@H]1C(=O)N1CCCC1	none
CCCc1ccccc1OCCNS(=O)(=O)c1cc2c(cc1C)OCC(=O)N2	none
Cc1cccc(N2CCN(C(=O)CCNS(=O)(=O)c3ccc4c(c3)oc(=O)n4C)CC2)c1C	PHOSPHO1 inh 62.9
CN1OC[C@@H]2CN(Cc3ccccc3)[C@H](c3cccc(Oc4ccccc4)c3)C[C@@H]21	CendR NRP1 mod 25 (no result: PHOSPHO1 inh, TPT1 inhibitor, Fh CTSL1 inh)
COc1ccc(NC(=O)c2ccc(NC(=O)c3cccnc3)cc2)cc1	none (no result: PHOSPHO1 inh, TPT1 inhibitor, Fh CTSL1 inh)
CCOC(=O)c1ccc(NC(=O)c2ccccc2)cc1	CendR NRP1 mod 23
Cc1cc(NC(=O)C2CCCN(S(=O)(=O)c3cnc[nH]3)C2)ccc1Br (centres undefined)	none
Clc1cccc(-c2nnc(SC/C=C/c3ccccc3)n2Cc2ccco2)c1	none
COc1cc(CCNC(=O)c2cnn3ccccc23)cc(OC)c1OC	none
Cc1cccc(NC(=O)COC(=O)Cc2cccc(C(F)(F)F)c2)c1C	none
COc1ccc(CN2C(=O)c3cccnc3C2=O)cc1S(=O)(=O)NC1CCCCC1C (centres undefined)	none
CCn1c(SCC(=O)Nc2nnc(C)s2)nnc1-c1ccncc1	none
C=CCCCCCCCCc1nc(=S)[nH][nH]1	PHOSPHO1 inh 60.1
c1ccc(-c2nn3c(-c4ccccc4)nnc3o2)cc1	none (no result: PHOSPHO1 inh, TPT1 inhibitor, Fh CTSL1 inh)
Cc1nc(C)c(N)c(=O)[nH]1	CendR NRP1 mod 23.9
S=C(NCc1ccc2c(c1)OCO2)NC1CCN(Cc2ccccc2)CC1	none
O=C(c1ccco1)N(Cc1cccs1)C1CCS(=O)(=O)C1 (centres undefined)	none
Cc1cc(N2CCCCC2)nc2ccccc12	none
O=C(NCC(=O)N1CCOCC1)c1ccc(Cl)cc1	none
CC(C)(C)n1nc2c(c1NC(=O)Cc1cccc3ccccc13)CS(=O)C2 (centres undefined)	PHOSPHO1 inh 63
CCCCc1cc(=O)oc2cc(C)cc(OCC(=O)N3CCC(C(=O)O)CC3)c12	none
COc1cc(OC)cc(C(=O)Nc2cccc3nc(C)ccc23)c1	none (no result: TPT1 inhibitor, Fh CTSL1 inh)
CSC1=NC2(CCCCC2)C2=C(CCCC2)N1	PHOSPHO1 inh 101
COc1cccc(-c2nnc(SCc3ccc(C#N)cc3)n2Cc2ccco2)c1	PHOSPHO1 inh 65.4
C#CCOc1c(Cl)cc(/C=N/NC(N)=S)cc1OCC	Fh CTSL1 inh 79.8
CCN1CCN(CCCNC(=O)c2ccc3c(c2)N(Cc2ccccc2)CCS3)CC1	Fh CTSL1 inh 41.9
O=[N+]([O-])c1c(Nc2ccccc2O)ccc2nonc12	CendR NRP1 mod 25
O=C(Cc1ccccc1)N/N=C/c1ccc(-c2ccc([N+](=O)[O-])cc2)o1	none
O=C(C1CC1)N1CCN=C1SCc1ccc(F)cc1	none
CCOc1ccc(S(=O)(=O)N(CCO)CCO)cc1-c1nc2c(C(C)(C)C)nn(C)c2c(=O)[nH]1	none
O=C(OC(C(=O)NC1CCCC1)c1ccccn1)c1cccs1 (centres undefined)	none
O=C(CCNC(=O)N1CC(=O)Nc2ccccc21)Nc1ccc(F)c(Cl)c1	none
COc1ccc(NC(=O)N(C)C[C@@H]2OCc3cn(nn3)CCCC(=O)N([C@H](C)CO)C[C@H]2C)cc1	none (no result: PHOSPHO1 inh, TPT1 inhibitor, Fh CTSL1 inh)
CC(C)(C)NC(=O)CN(CC1CCCO1)C(=O)CNS(=O)(=O)c1ccc(F)cc1 (centres undefined)	none
CCOC(=O)C1C(=O)NC(c2ccccc2)=NC1c1cccc(Br)c1 (centres undefined)	Fh CTSL1 inh 22
O=C(O)c1cc(S(=O)(=O)Nc2ccc3oc(=O)sc3c2)ccc1O	PHOSPHO1 inh 63 (no result: HNF4A DNA FP, CendR NRP1 mod, Rpn11 inh)
[O-]/C(=C(\C(=S)Nc1ccccc1F)[n+]1ccccc1)c1ccc(OC(F)F)cc1	HNF4A DNA FP 75.3
CCOC(=O)C1=C(N)Oc2ccc3ccccc3c2C1c1ccc(O)c(OC)c1 (centres undefined)	none (no result: TPT1 inhibitor, Fh CTSL1 inh)
CCN(C[C@H]1N[C@@](Cc2ccccc2)(C(=O)OC)[C@H]2C(=O)N(Cc3ccccc3)C(=O)[C@@H]12)S(=O)(=O)c1ccc(OC)cc1	CendR NRP1 mod 26.1 (no result: PHOSPHO1 inh, TPT1 inhibitor, Fh CTSL1 inh)
CCN(CC(=O)NCc1cccs1)C(=O)/C=C/c1cc(Br)ccc1OC(F)F	none (no result: PHOSPHO1 inh, TPT1 inhibitor, Fh CTSL1 inh)
Cc1cccc(Nc2nc(-c3ccc4c(c3)OCCO4)cs2)c1	PHOSPHO1 inh 73
COC(=O)C(C)Sc1nnc(SC(C)C(=O)OC)s1 (centres undefined)	CendR NRP1 mod 35.8
Fc1ccc(Nc2nnc(-c3ccncc3)s2)cc1Cl	CendR NRP1 mod 35 (no result: PHOSPHO1 inh, TPT1 inhibitor, Fh CTSL1 inh)
O=C(O)c1cc(-c2ccco2)nc2ccc(Br)cc12	Rpn11 inh 63!
COc1ccc(-c2cc(C(=O)Nc3cc(S(N)(=O)=O)ccc3C)c3ccccc3n2)cc1OC	Fh CTSL1 inh 22 (no result: PHOSPHO1 inh)
Cn1c(COc2ccc(F)cc2)nc2ccccc21	CendR NRP1 mod 23.3 (no result: PHOSPHO1 inh)
Cc1ccc2c(c1)/C(=C/c1ccc(F)cc1)C(=O)N2	none
CC(=O)Nc1cc(-c2cccc(C(=O)NCCO)c2)cn2c(-c3ccc(F)c(Cl)c3)cnc12	none (no result: PHOSPHO1 inh, TPT1 inhibitor, Fh CTSL1 inh)
COc1ccc(S(=O)(=O)N2CCOC2CNC(=O)C(=O)NCCc2ccccc2)cc1 (centres undefined)	none
C/C(=N\Nc1cc(C)nc(NCc2ccccc2)n1)c1ccc([N+](=O)[O-])cc1	none

High-throughput results as filed in PubChem.
